TGFb SMAD3 inh: TGF-b pathway inhibition. AID 588855. Potency, µM (titrated, usually from 46.1 µM), without a hit: top-dose activity, negative = inhibition, most hits filed as inhibitors. HepG2 CAGA-GFP TGF-b/SMAD3 reporter, GFP fluorescence, 18 h; TGF-beta stimulated, 500 pg/mL final. 410,000 tested, 1.2% active; further: potency means the concentration at half of the fitted maximal effect; on the % scale 0 is the no-effect control and ±100 the full control effect; nearly all actives have a fitted effect of over 65% in size
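Using HEPG2 CAGA-GFP reporter cells at 1000 cells/well, we pinned test compounds, stimulated with recombinant TGF-beta (500 pg/mL final) and measured total well GFP after 18 h.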
DT40 TDP1 CPT: DT40-hTDP1 cell growth loss with CPT | 420,000 tested, 12% active | chicken DT40 Tdp1-/-;hTDP1 cells + 20 nM CPT, ATP luminescence, 48 h | Potency, µM (series often up to 46.2 µM), for the others: at the top dose activity change, negative = growth inhibition, hits mostly inhibitors; further: potency means the concentration at half of the fitted maximal effect; on the % scale 0 is the no-effect control and ±100 the full control effect; nearly all actives have a fitted effect of over 55% in size
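Chicken DT40 Tdp1-/- cells complemented with human TDP1, 400 cells/well, exposed to compounds plus 20 nM camptothecin for at least 48 h at 37 C; viability read as ATP content by CellTiter-Glo luminescence.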
DT40 TDP1 no CPT: qHTS for Inhibitors of human tyrosyl-DNA phosphodiesterase 1 (TDP1): qHTS in cells in absence of CPT; Potency, µM (highest dose often 46.2 µM), for the others: top-dose activity change, negative = growth inhibition, usual class: inhibitors; DT40 Tdp1-/- hTDP1 cells, no CPT, ATP luminescence, 48 h; 420,000 tested, 15% active; further: potency means the concentration at half of the fitted maximal effect; on the % scale 0 is the no-effect control and ±100 the full control effect; nearly all actives have a fitted effect of over 55% in size
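Compound effects on proliferation are scored in DT40 Tdp1-/-;hTDP1 cells in the absence of CPT. ATP levels (CellTiter-Glo luminescence) are recorded after a ≥48 hr, 37 °C incubation.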
TDP1 block: blocks human tyrosyl-DNA phosphodiesterase 1 | Potency, µM (highest dose often 130 µM), without a hit: at the top dose activity change, negative = inhibition, hits mostly inhibitors | Q9NUW8 | 350,000 tested, 0.28% active | recombinant TDP1, AlphaScreen DNA substrate cleavage; further: potency means the concentration at half of the fitted maximal effect; on the % scale 0 is the no-effect control and ±100 the full control effect; nearly all actives have a fitted effect of over 40% in size
Target sequence (Q9NUW8 whole entry, looked up): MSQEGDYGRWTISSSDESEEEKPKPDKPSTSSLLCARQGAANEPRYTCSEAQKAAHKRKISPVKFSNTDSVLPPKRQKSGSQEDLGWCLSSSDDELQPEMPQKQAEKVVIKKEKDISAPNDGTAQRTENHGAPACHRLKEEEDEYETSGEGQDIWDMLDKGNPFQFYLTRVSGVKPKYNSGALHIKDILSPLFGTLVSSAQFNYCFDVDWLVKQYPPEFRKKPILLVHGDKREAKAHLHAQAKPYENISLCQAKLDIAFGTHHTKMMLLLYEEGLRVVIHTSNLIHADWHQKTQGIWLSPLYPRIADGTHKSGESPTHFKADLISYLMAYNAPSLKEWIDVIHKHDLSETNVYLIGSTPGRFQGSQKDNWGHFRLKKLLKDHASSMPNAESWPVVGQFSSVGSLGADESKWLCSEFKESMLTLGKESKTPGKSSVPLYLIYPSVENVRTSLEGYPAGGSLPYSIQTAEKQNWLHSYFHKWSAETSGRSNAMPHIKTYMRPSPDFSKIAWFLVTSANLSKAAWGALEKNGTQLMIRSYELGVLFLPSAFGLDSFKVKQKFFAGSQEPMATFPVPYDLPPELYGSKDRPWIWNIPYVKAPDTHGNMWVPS
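Enzyme-compound mixtures sat 15 min at room temperature, followed by a 5 min reaction with 15 nM final substrate and 10 min with AlphaScreen beads. Recombinant human Tdp1 was used at 1 nM final.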
IL-1B inflam inh: blocks inflammasome-driven IL-1 beta release; THP-1 LPS/ATP IL-1B secretion, AlphaLISA, 16 h; active compounds read low; AID 743279; activity change, % at 57.5 µM; 360,000 tested, 4.7% active; in the data active means activity change below about -50%; inconclusive means mostly about -30% to -49%; further: on the % scale 0 is the no-effect control and ±100 the full control effect
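Secreted IL-1B measured by AlphaLISA bead assay after 16 h compound exposure of THP-1 cells; compounds (final up to 57.5 uM) added 1 h before LPS (250 ng/mL) and ATP (1.25 mM) stimulation; lower signal means less secretion.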
HepG2 tox: HepG2 cytotoxicity, counter-screen for TGF-b inhibitors. Potency, µM (top dose mostly 46.1 µM), inactives show top-dose activity change, negative = cytotoxicity, hits mostly cytotoxic. HepG2 CAGA-GFP viability, ATP luminescence, 18 h. AID 588856. 410,000 tested, 0.76% active; further: potency means the concentration at half of the fitted maximal effect
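CellTiter-Glo luminescence gave cytotoxicity after 18 hours at 37 degrees C. The cells were HepG2 CAGA-GFP in 1% FBS DMEM, stimulated with 500 pg/mL TGF-beta after compound addition. %Activity was normalised to no-cell wells (complete cell-killing) and DMSO (no toxicity), and curves were fitted and classified.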
The depositor's hits bear a star; u = inconclusive; x = no result shown; [ ] = dose if it differs, or a comment. Sampled rows, rich in hits. Any-hit rate of the full collection: about 19%. Unless noted, the call rests on the fitted dose curve; in most records, active means well fitted curve in the direction sought with a large enough effect; inconclusive means small, poorly fitted or top-dose-only effect, or another doubt; inactive means no such curve, though single readings can be large; an effect the other way counts as inactive or inconclusive.

SMILES | TGFb SMAD3 inh | DT40 TDP1 CPT | DT40 TDP1 no CPT | TDP1 block | IL-1B inflam inh | HepG2 tox
COc1ccc([C@H]2CC(=O)C=C(c3cccc(OC)c3OC)C2)cc1OC | u | u | 23.1µM* | 1.0% | 18.8 | -6.8%
Cc1ccc(N2CC(C(=O)OCC(=O)c3ccc([N+](=O)[O-])cc3)CC2=O)cc1 (centres undefined) | -25.7% | -20.2% | -3.4% | 5.4%[0.0935 µM] | -74.4* | -16.3%
O=C(NCC1CC1)c1onc(CSc2nc3ccccc3[nH]2)c1C(=O)NCC1CC1 | -6.4% | 20.6µM* | u | x | -12.2 | -58.8%
COc1ccc([C@H]2CC(=O)C=C(c3cc(F)ccc3F)C2)cc1OC | -21.2% | u | -51.8% | 2.2% | -25.3 | -18.0%
CCOc1ccc(N(C(C)C(=O)NCCSc2ccc(C)cc2)S(C)(=O)=O)cc1 (centres undefined) | u | -27.6% | u | x | x | -5.6%
CC(=O)N1c2ccc(S(=O)(=O)N3CCC(C(=O)N4CCN(c5cc(Cl)ccc5C)CC4)CC3)cc2CC1C (centres undefined) | -17.1% | 10.3µM* | 9.2µM* | 1.9% | -15.7 | -11.1%
Cc1ccc2c(c1)C(c1ccc(F)cc1)N(C(=O)c1cccc(C(F)(F)F)c1)CC(=O)N2 (centres undefined) | u | u | u | 0.0% | x | -23.4%
CCc1ccc2occ(CC(=O)Nc3c(C(=O)Nc4ccc(C)cc4)oc4ccccc34)c2c1 | 13.0% | -7.5% | -21.9% | 1.2% | x | 15.8µM*
Cc1cc(C)c(S(=O)(=O)c2ccccc2C)c(Cl)n1 | -1.3% | u | -18.7% | 4.8% | 0.0 | -8.4%
COc1ccccc1C(CC(=O)O)c1ccc2c(c1)OCO2 (centres undefined) | -5.8% | -0.7% | 26.6% | 7.6% | 42.8 | -0.3%
COc1ccc(NC(=O)Nc2cccc3c2O[C@H](CN(C)Cc2ccc(-c4ccccc4)cc2)[C@@H](C)CN([C@H](C)CO)C3=O)cc1 | 0.6% | 8.2µM* | 11.6µM* | -2.3% | 56.8 | 0.3%
CCOc1ccccc1C(=O)Nc1ccsc1C(=O)OC | -37.5% | 4.11µM* | 3.66µM* | -5.1% | -3.3 | -24.8%
COc1ccc(-n2nc(C(=O)N3CCN(c4cccc(C)c4C)CC3)c3c4ccccc4n(C)c3c2=O)cc1Cl | -24.4% | 11.2% | -10.4% | 0.0% | x | -20.1%
CCc1ccc2[nH]c(O)c(N=NC3=NC(=O)CS3)c2c1 | u | 2.59µM* | 1.84µM* | 3.5% | 37.2 | -21.2%
CCn1ccnc1CNCc1cn(-c2cc(C)ccc2C)nc1-c1ccccc1 | -13.7% | u | u | 7.2% | -13.4 | -34.3%
CCc1ccc(CNC(=O)c2ccc(-c3nc(CSc4ccc(C)cc4)c(C)o3)cc2)cc1 | -5.2% | 9.4% | 1.1% | 5.6% | x | 4.8%
COc1ccc(-c2nc3scc(CCNS(=O)(=O)c4ccccc4F)n3n2)cc1 | 0.0% | u | u | 7.8% | x | -3.2%
COc1cc(-c2nc3ccc(Cl)cn3c2Nc2ccc3c(c2)OCO3)ccc1O | u | 14.6µM* | 13µM* | 9.3% | x | -64.7%
C=CCn1cc(C(=O)NCCOC)c(=O)c2cc(S(=O)(=O)N3CCCCCC3)ccc21 | u | u | u | 1.6% | -16.8 | 10µM*
C=C(C[C@]1(C(=O)OC)CC2(CC=C(C)C)C(=O)C(C(=O)CC(C)C)=C(O)C(CC=C(C)C)(C1)C2=O)C(=O)OC (some centres undefined) | x | x | x | 9.3% | x | x
Cc1ccc(Cl)cc1N1CCN(c2ncnc3onc(C)c23)CC1 | u | 6.51µM* | 5.8µM* | 5.3% | x | -17.2%
CCn1ccc2c(OCC(=O)Nc3ccccc3C(F)(F)F)cccc2c1=O | -18.5% | 14.6µM* | 20.6µM* | 0.0% | x | -7.7%
O=C(Cc1ccc2c(c1)OCCO2)Nc1cc(Cl)ccc1N1CCOCC1 | 5.5% | 16.4µM* | u | -0.1% | 21.7 | 5.0%

Assay outcomes deposited in PubChem BioAssay by National Center for Advancing Translational Sciences (NCATS).
